Measurements taken from doi:10.1101/2024.03.05.583629.

molecular target: pT7_6His-AlfaTag-ZIF268 (human, UniProt P18146 335-423); assay: PADIT-seq; settings: dsDNA, one strand shown

Row | Sequence | binding signal [log2FC]
1 | CTCGAGGATATCAAGATCTGGCCTCGGCAGATGGGCGGGAACCTCTAGCTAGCCGACTCACTATAGGGATAATCGCCCTGAGCAAAGACC | 0.0303 ± 0.101
2 | CTCGAGGATATCAAGATCTGGCCTCGGCGCGTGGCTCGGAACCTCTAGCTAGCCGACTCACTATAGGGATAATCGCCCTGAGCAAAGACC | 0.122 ± 0.1
3 | CTCGAGGATATCAAGATCTGGCCTCGGCCGCCCACAAGGAACCTCTAGCTAGCCGACTCACTATAGGGATAATCGCCCTGAGCAAAGACC | 0.545 ± 0.102
4 | CTCGAGGATATCAAGATCTGGCCTCGGCGGCCCACGCGGAACCTCTAGCTAGCCGACTCACTATAGGGATAATCGCCCTGAGCAAAGACC | 0.55 ± 0.0922
5 | CTCGAGGATATCAAGATCTGGCCTCGGCGTGTGGGCGGGAACCTCTAGCTAGCCGACTCACTATAGGGATAATCGCCCTGAGCAAAGACC | 3.29 ± 0.0753
6 | CTCGAGGATATCAAGATCTGGCCTCGGCGCGCTGGCGGGAACCTCTAGCTAGCCGACTCACTATAGGGATAATCGCCCTGAGCAAAGACC | 0.0489 ± 0.154
7 | CTCGAGGATATCAAGATCTGGCCTCGGCTGGTGGGCGGGAACCTCTAGCTAGCCGACTCACTATAGGGATAATCGCCCTGAGCAAAGACC | 1.81 ± 0.0735
8 | CTCGAGGATATCAAGATCTGGCCTCGGCGCGTGGACGGGAACCTCTAGCTAGCCGACTCACTATAGGGATAATCGCCCTGAGCAAAGACC | 0.177 ± 0.113
9 | CTCGAGGATATCAAGATCTGGCCTCGGCGCGGCGGCGGGAACCTCTAGCTAGCCGACTCACTATAGGGATAATCGCCCTGAGCAAAGACC | 0.141 ± 0.11
10 | CTCGAGGATATCAAGATCTGGCCTCGGCGACTGGGCGGGAACCTCTAGCTAGCCGACTCACTATAGGGATAATCGCCCTGAGCAAAGACC | 0.0505 ± 0.0931
11 | CTCGAGGATATCAAGATCTGGCCTCGGCCGCGGCCGCGGAACCTCTAGCTAGCCGACTCACTATAGGGATAATCGCCCTGAGCAAAGACC | 0.0714 ± 0.102
12 | CTCGAGGATATCAAGATCTGGCCTCGGCCGCCCCCGCGGAACCTCTAGCTAGCCGACTCACTATAGGGATAATCGCCCTGAGCAAAGACC | 1.56 ± 0.0899
